Screens: PubChem, National Center for Advancing Translational Sciences (NCATS)
TRb-SRC2 inh = TRbeta-SRC2 interaction inhibition | P10828 | Potency, µM (titrated, usually from 106 µM), inactives show at the top dose activity change, negative = inhibition, actives largely listed as inhibitors | 280,000 compounds, 0.065% hits | TRbeta-SRC2 peptide binding, fluorescence polarization; receptor liganded with 1 µM T3 | AID 1469;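 note: plate controls were bound peptide for no effect and peptide without receptor for full effect; nearly all actives have a fitted effect of over 50% in size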
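Human TRb LBD (0.6 uM) plus Texas Red-labeled SRC2 peptide (20 nM), 1uM T3, 5% DMSO, 5 hr at ambient temperature. Decreased polarization (555/632 nm) flags inhibition; data normalized to free and bound peptide controls.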
RECQ1 inh-1 = blocks DNA unwinding by human RECQ1; P46063; RECQ1 DNA unwinding, red fluorescence kinetic read; Potency, µM (series often up to 57.3 µM), without a hit: at the highest dose activity, negative = inhibition, hits mostly inhibitors; 240,000 compounds, 0.54% hits; AID 2549;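 note: plate controls were vehicle for no effect and no enzyme for full effect; nearly all actives have a fitted effect of over 30% in size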
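RECQ1T1 50 nM; forked duplex (20 bp + 30-nt ss tails) 200 nM, ATP 2 mM final; pH 8.0, 2 mM MgCl2, 2.5 ug/ml poly(dI-dC); 15 min compound preincubation; discontinuous kinetic read over 2 h at RT.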
WRN inhibitor = WRN helicase (human) inhibition. 360,000 compounds, 0.46% hits. Potency, µM (highest dose often 114 µM), for inactives: at the top dose activity change, negative = inhibition, hits mostly inhibitors. AID 651768. WRN helicase unwinding, fluorescent forked duplex, kinetic. Q14191; note: nearly all actives have a fitted effect of over 55% in size
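WRN at 20 nM final was preincubated with compound for 15 min at room temperature; reaction started with 100 nM forked duplex oligonucleotide carrying fluorophore and quencher plus 2 mM ATP (final). Unwinding followed kinetically by red fluorescence (ex 525/em 598 nm).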
TR SRC2 fluor cs = alters Texas Red total fluorescence, flagging assay interference. TRb/SRC2 Texas Red total fluorescence interference. Potency, µM (top dose mostly 106 µM), for the others: top-dose fluorescence change, negative = quenching. 280,000 compounds, 0.29% hits; active = well fitted curve in either direction with a large enough effect; inconclusive = small, poorly fitted or top-dose-only effect
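Human TRβ ligand-binding domain (0.6 uM) and Texas Red SRC2 peptide (20 nM) in Tris buffer with 1 uM T3 and 5% DMSO were incubated with pinned compound for 5 hr at ambient temperature. Total fluorescence was computed as S + 2P (555/632 nm).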
APEX1 inh = blocks human APE1 abasic DNA cleavage. P27695. recombinant APE1, TAMRA/BHQ-2 abasic DNA cleavage fluorescence. Potency, µM (highest dose often 65.8 µM), without a hit: at the top dose activity change, negative = inhibition, most hits filed as inhibitors. 350,000 compounds, 0.35% hits. AID 2517;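 note: plate controls were vehicle for no effect and reference inhibitor for full effect; nearly all actives have a fitted effect of over 55% in size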
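Kinetic fluorescence read (525 ex/598 em nm, three reads 60 s apart) of AP-site incision; signal = third minus first read. Enzyme 0.75 nM, dual-labelled THF duplex 50 nM, compound preincubation 15 min RT.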
BLM inh = inhibitors of human Bloom syndrome helicase BLM. P54132. recombinant BLM DNA unwinding, fluorescence dequenching. Potency, µM (series often up to 56.1 µM), inactives show top-dose activity change, negative = inhibition, actives largely listed as inhibitors. 350,000 compounds, 0.2% hits. AID 2528;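 note: plate controls were vehicle for no effect and no enzyme for full effect; nearly all actives have a fitted effect of over 35% in size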
Target sequence (P54132 whole entry, looked up): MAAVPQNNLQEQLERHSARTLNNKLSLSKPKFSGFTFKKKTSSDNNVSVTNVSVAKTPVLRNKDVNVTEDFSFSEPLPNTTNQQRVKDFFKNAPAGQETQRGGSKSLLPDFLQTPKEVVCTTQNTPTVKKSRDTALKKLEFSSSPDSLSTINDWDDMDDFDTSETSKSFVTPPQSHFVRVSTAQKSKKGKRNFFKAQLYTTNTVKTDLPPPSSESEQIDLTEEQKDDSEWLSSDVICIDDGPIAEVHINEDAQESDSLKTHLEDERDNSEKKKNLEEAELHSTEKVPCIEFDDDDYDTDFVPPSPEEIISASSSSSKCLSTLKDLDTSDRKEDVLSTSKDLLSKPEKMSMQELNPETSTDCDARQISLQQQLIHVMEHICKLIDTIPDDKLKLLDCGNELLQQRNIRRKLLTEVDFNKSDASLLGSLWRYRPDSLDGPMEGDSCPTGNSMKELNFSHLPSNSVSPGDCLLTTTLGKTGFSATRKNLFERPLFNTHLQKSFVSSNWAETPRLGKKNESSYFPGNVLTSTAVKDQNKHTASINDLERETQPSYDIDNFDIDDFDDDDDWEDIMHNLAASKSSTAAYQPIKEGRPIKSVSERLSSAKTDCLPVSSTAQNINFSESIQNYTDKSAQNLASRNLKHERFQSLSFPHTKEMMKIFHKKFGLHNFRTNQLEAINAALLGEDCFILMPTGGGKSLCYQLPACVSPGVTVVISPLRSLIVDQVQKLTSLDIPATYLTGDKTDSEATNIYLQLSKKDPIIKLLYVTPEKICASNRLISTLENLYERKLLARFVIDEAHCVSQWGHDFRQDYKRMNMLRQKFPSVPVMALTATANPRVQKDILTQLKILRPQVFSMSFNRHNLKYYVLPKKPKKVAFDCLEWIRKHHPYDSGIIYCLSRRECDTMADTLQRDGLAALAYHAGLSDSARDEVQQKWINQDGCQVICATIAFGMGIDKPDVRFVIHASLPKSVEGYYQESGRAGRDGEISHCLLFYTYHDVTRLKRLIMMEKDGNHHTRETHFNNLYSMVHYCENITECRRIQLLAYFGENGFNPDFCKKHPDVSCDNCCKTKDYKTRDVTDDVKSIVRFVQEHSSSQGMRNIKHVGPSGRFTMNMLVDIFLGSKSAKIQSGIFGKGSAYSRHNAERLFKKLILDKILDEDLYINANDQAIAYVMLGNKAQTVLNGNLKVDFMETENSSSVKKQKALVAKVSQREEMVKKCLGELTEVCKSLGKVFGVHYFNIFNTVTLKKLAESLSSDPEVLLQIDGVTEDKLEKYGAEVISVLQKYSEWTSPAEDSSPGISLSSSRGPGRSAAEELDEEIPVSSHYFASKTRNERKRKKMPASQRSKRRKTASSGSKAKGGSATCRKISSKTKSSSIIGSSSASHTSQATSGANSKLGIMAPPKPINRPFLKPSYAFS
RECQ1 conf = confirmation of human RECQ1 helicase inhibitors; shares compounds with RECQ1 inh-1; RECQ1 helicase DNA unwinding, fluorescence; Potency, µM (titrated, usually from 229 µM), for the others: top-dose activity change, negative = inhibition, hits mostly inhibitors; 610 compounds, 28% hits; AID 2708; note: nearly all actives have a fitted effect of over 45% in size
ADP FP counter = displaces ADP in a fluorescence polarization counter-screen for RECQ1 hits; shares compounds with RECQ1 inh-1; ADP fluorescence polarization displacement counterscreen; Potency, µM (top dose mostly 228 µM), for inactives: at the top dose activity change, negative = inhibition, hits mostly inhibitors; 530 compounds, 27% hits; note: nearly all actives have a fitted effect of over 45% in size
RECQ1 inh-2 = blocks human RECQ1 DNA unwinding | recombinant RECQ1 DNA unwinding, red fluorescence | AID 504841 | 1,100 compounds, 15% hits | Potency, µM (series often up to 119 µM), without a hit: at the highest dose activity, negative = inhibition, actives largely listed as inhibitors | shares compounds with RECQ1 inh-1; note: nearly all actives have a fitted effect of over 50% in size
The depositor's hits bear a star; i = inactive; ? = inconclusive; . = not tested or not shown; [ ] = another dose, or the depositor's remark. This is a sample that favours compounds with a hit; in the whole collection about 0.91% have one here. Unless noted, calls come from the whole dose curve; as a rule, active = well fitted curve in the direction sought with a large enough effect; inconclusive = small, poorly fitted or top-dose-only effect, or another doubt; inactive = no such curve, though single readings can be large; an effect the other way counts as inactive or inconclusive. Unless noted, % is set by controls: 0 for no effect and ±100 for the full control effect; potency is the fitted concentration of half-maximal effect.

SMILES | TRb-SRC2 inh | RECQ1 inh-1 | WRN inhibitor | TR SRC2 fluor cs | APEX1 inh | BLM inh | RECQ1 inh-2 | others
OC(c1ccccc1)c1nc(-c2csc3ccccc23)cs1 (stereo unspecified) | . | . | 0% | . | . | . | .
COc1ccc(OC)c(/C=C2\S/C(=N/NC(=O)c3ccc4ccccc4c3)NC2=O)c1 | ? | -13% | ? | ? | 4% | -28% | .
N=C1S/C(=C\c2ccc(-c3ccccc3C(=O)O)o2)C(=O)N1c1ccc2c(c1)OCO2 | 1% | -2% | ? | -3% | ? | -20% | . | RECQ1 conf=?;ADP FP counter=?
CCOC(=O)C(C)Oc1cccc2c(=O)n(CC(=O)NCc3ccc4c(c3)OCO4)ccc12 (stereo unspecified) | 5% | -11% | -1% | 0% | 14% | 3% | . | RECQ1 conf=7%;ADP FP counter=?
Cc1nn2c(COc3ccc(NC(=O)C(C)C)cc3)nnc2c2ccccc12 | 0% | ? | 2% | 0% | 9% | 1% | -9%
Cc1ccc(S(=O)(=O)N(Cc2ccccc2)Cc2ccco2)cc1 | -4% | -15% | -10% | 0% | -6% | -11% | .
Cc1ccc(C(=O)OCC(=O)NCCN2C(=O)CSC2=O)cc1 | -4% | -12% | -1% | -1% | 1% | -9% | .
CCc1ccc(OCC(=O)NC2CC(C)(C)NC(C)(C)C2)cc1 | -1% | ? | 5% | 1% | -6% | -3% | 13%
Cc1cnc(CNc2ncnc3ccc(-c4ccc(N(C)C)cc4)cc23)cn1 | . | 25µM* | . | . | -9% | -22% | ?
CCCCN1/C(=C/c2ccc3ccccc3[n+]2CC)Sc2ccccc21 | -3% | i | -2% | -1% | -6% | 85% | .
Cc1ccc(NC(=O)CCN2C(=O)c3ccccc3C2=O)cc1 | . | . | -21% | . | 15% | -1% | .
CCCCN(CCCC)CCCC | 0%[201 µM] | . | . | -3%[201 µM] | . | . | .
CC(=O)NC(=S)Nc1ccc(NC(=S)NC(=O)/C=C/c2ccco2)cc1 | 8% | ? | 3%[11.6 µM] | ? | ? | -29% | -19%
CC(=O)c1cnc(N(C)C)s1 | -14% | -2% | 9% | 1% | 9% | -7% | .
COc1ccc(-c2nc3c(c(SCC(=O)Nc4ccccc4OC)n2)Cc2cccc(C)c2O3)cc1 | -3% | . | . | 0% | . | -6% | .
COc1cc(Cl)c(C)cc1NC(=O)CC1Oc2ccccc2NC1=O (stereo unspecified) | 2% | . | . | -26% | . | -4% | .
COc1ccc(-c2csc(NC(=O)c3ccc(S(=O)(=O)N4CCc5ccccc5C4)cc3)n2)cc1 | -11% | -4% | -2% | 0% | 12% | 2% | . | RECQ1 conf=-7%;ADP FP counter=5%
Cc1csc(N/N=C/c2ccc(O)c([N+](=O)[O-])c2)n1 | -3% | 14µM* | ? | -26% | ? | ? | . | RECQ1 conf=3%[114 µM];ADP FP counter=?
CC(=O)Nc1ccc(Nc2nc(Nc3ccc(Cl)cc3)nc(N3CCOCC3)n2)cc1 | . | . | . | . | . | . | . | RECQ1 conf=-6%[69.1 µM]
CCn1c(/C=C/N(C(C)=O)c2ccccc2)[n+](CC)c2ccc(Cl)cc21 | -16% | 4% | 4% | -2% | 0% | 3% | .
CN1/C(=C\C(=O)COC(=O)c2ccc(O)c(O)c2)C(C)(C)c2ccccc21 | 11% | 25µM* | ? | 8% | 8% | -27% | 40µM*
CSc1nnc(-c2ccccc2)c(-c2ccccc2)n1 | 5% | i | 0% | -1% | -11% | -11% | .
O=C(NCc1ccco1)C1CCCCN1S(=O)(=O)c1ccc(F)cc1 (stereo unspecified) | -7% | ? | -5% | -2% | 13% | 0% | -10%
O=C(O)c1ccc(/C=C2/SC(=S)N(Cc3ccccc3)C2=O)cc1 | . | . | -3% | . | 9% | -2% | .
CCN(c1ccc(OC)cc1)S(=O)(=O)c1nnc(NC(=O)c2ccccc2C)s1 | -8% | . | . | ? | . | -5% | .
SMILES | TRb-SRC2 inh | RECQ1 inh-1 | WRN inhibitor | TR SRC2 fluor cs | APEX1 inh | BLM inh | RECQ1 inh-2 | others
COc1ccc2[nH]cc(CCNc3ncnc4ccc(-c5ccoc5)cc34)c2c1 | . | ? | . | . | -4% | -1% | ?
C=CCn1c(C)cc(C(=O)Cn2ncc(Cl)c(Cl)c2=O)c1C | -13%[53 µM] | 10µM* | ? | -2%[53 µM] | ? | -24% | -22%
CCn1c(CCCOc2ccc(Cl)cc2Cl)nnc1SCC(=O)Nc1cccc(F)c1 | -11% | 13µM* | 2% | 0% | -2% | -3% | -15% | RECQ1 conf=10%[114 µM];ADP FP counter=-12%[91.9 µM]
CCOC(=O)Cc1cc(=O)n2[nH]c(C)c(-c3ccccc3)c2n1 | ? | 35µM* | -11%[57.1 µM] | 45µM*[fluorescent] | -5% | -2% | -19%
CCOc1ccc2nc(SCC(=O)N3c4ccccc4Sc4ccccc43)sc2c1 | 2% | -1% | -19%[57.1 µM] | -6% | 16% | 0% | . | RECQ1 conf=-7%;ADP FP counter=15%
Cc1cccc(NC(=O)c2cnn3c2NC(=C2CC2)C=C3C(F)F)n1 | . | . | . | . | 10% | . | .
N=C1/C(=C/c2cccn2-c2ccc([N+](=O)[O-])cc2)C(=O)N=C2SC=CN12 | 8% | -4% | -12%[11.6 µM] | 8% | 3% | -16% | .
